Measurements reported in PubChem BioAssay AID504332 (National Center for Advancing Translational Sciences (NCATS), 2011).
“And” between values parts separate entries of the source, which are not always exact repeats. Equal entries are not always repeated. About 31,000 (8.9%) of roughly 350,000 compounds were called active. Another 15% or so got no clear call; they are omitted. The call rests on the fitted dose curve; in most records, active means well fitted inhibition curve with a large enough effect; inconclusive means small, poorly fitted or top-dose-only effect; inactive means no such curve, though single readings can be large or run the other way. The sample as a whole holds a higher share of actives than the screen did. The source holds several records for some structures; these can differ, active in one and inactive in another.

What follows are compounds tested against Histone-lysine N-methyltransferase EHMT2 (Homo sapiens) (UniProt Q96KQ7) (assay: qHTS Assay for Inhibitors of Histone Lysine Methyltransferase G9a). Conditions: G9a H3K9 monomethylation, AlphaScreen, 2 h; series mostly up to 59 µM; activity, negative = inhibition: at the top concentration.
Chain of Histone-lysine N-methyltransferase EHMT2 (Homo sapiens) (Q96KQ7 913-1193 limits assumed): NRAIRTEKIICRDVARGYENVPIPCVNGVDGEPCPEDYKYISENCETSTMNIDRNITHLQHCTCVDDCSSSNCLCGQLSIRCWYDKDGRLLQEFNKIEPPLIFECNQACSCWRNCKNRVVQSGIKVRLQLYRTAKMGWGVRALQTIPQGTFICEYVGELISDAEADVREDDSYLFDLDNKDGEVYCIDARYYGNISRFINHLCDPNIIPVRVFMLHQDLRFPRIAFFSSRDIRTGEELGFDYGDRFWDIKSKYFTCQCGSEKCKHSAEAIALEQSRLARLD
Summary of the method: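 Step 1: enzyme (final 20 nM) with compound, 15 min RT. Step 2: substrate peptide 500 nM and SAM 20 uM, 2 h RT. Step 3: anti-H3K9me1 antibody and AlphaScreen beads, 10 min, then plate read.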
Further: nearly all actives have a fitted effect of over 75% in size.
On the % scale 0 is the no-effect control and ±100 the full control effect; potency means the concentration at half of the fitted maximal effect.

SMILES | activity, negative = inhibition | Potency
O=C(Nc1ccc2c(c1)OCO2)c1ccc(N2C(=O)c3ccccc3C2=O)cc1 | 7.92% [at 102 µM] (inactive) | –
Cn1c(CC2Sc3ccccc3NC2=O)nnc1SCC(=O)c1ccc(Cl)cc1 (centres undefined) | – | 14.1 µM (active)
Cc1ccc(-n2c(C)cc(/C=N/Nc3ccc([N+](=O)[O-])cn3)c2C)c(C)c1 | -11.9% (inactive) | –
O=C(NCc1ccc2c(c1)OCO2)c1c(O)nc2sccn2c1=O | -48.6% [at 102 µM] (inactive) | –
Cc1ccc(/C=N/NC(=O)Cn2ccc(C(F)(F)F)n2)o1 | -9.13% [at 102 µM] (inactive) | –
CC(C)(O)c1ccccc1CC[C@H](SCC1(CC(=O)O)CC1)c1cccc(/C=C/c2ccc3ccc(Cl)cc3n2)c1 | 1.82% [at 12.7 µM] (inactive) | –
CCn1cc(CN2CCN(CC(C)(C)C)C(CCO)C2)c2ccccc21 (centres undefined) | – | 50.1 µM (active)
Cc1cccc(NC(=O)Nc2ccc(OCc3ccccc3)cc2)n1 | 8.02% [at 2.33 µM] (inactive) | –
Cc1nn(CC(=O)N/N=C/c2ccc(F)cc2)c(C)c1[N+](=O)[O-] | -0.915% [at 102 µM] (inactive) | –
C[C@@H]1NC(=O)[C@@]2(C)[C@@H](c3ccccc3)[C@H]3COc4ccccc4[C@@H]3N2C1=O | -3.98% [at 0.501 µM] (inactive) | –
C=C(C)CNc1cc(S(=O)(=O)N2CCOCC2)ccc1Oc1ccccc1 | 21.5% [at 12.7 µM] (inactive) | –
O=C(COC(=O)Cn1[nH]c(=O)c2ccccc2c1=O)Nc1ncc(Cl)cc1Cl | – | 56.2 µM (active)
O=C(CN1CCc2ccccc2C1)Nc1cccc(S(=O)(=O)N2CCOCC2)c1 | 15.7% [at 12.7 µM] (inactive) | –
CC1(NC(=O)CCS(=O)(=O)c2ccc(Cl)cc2)CCS(=O)(=O)C1 (centres undefined) | -5.47% [at 12.7 µM] (inactive) | –
CC1=C(C/C=C(\C)CCCC(C)CCCC(C)CCCC(C)C)C(=O)c2ccccc2C1=O (centres undefined) | – | inactive and 14.1 µM (active)
O=C(c1cccc(F)c1)N1CCN(c2ccc([N+](=O)[O-])c(N3CCCCC3)c2)CC1 | 21.2% [at 0.501 µM] (inactive) | –
COc1ccc(C[C@H](C(=O)O)N2C(=O)c3ccc(C(=O)O)cc3C2=O)cc1 | 8.45% [at 12.7 µM] (inactive) | –
CN(C(=O)CSc1nnc(-c2ccc3c(c2)OCO3)o1)C1CCS(=O)(=O)C1 (centres undefined) | 23.8% [at 12.7 µM] (inactive) | –
O=C(O)c1ccccc1-c1ccccc1C(=O)Nc1cccc2ccccc12 | 8.04% (inactive) | –
O=C(COC(=O)c1cnccn1)Nc1ccc(Cl)cc1C(F)(F)F | -3.19% [at 0.501 µM] (inactive) | –
O=C(O)CCC(=O)N(Cc1cccs1)Cc1cccs1 | – | 50.1 µM (active)
COc1cc2nc(SCC(=O)Nc3ccccc3F)n3nc(-c4ccccc4)nc3c2cc1OC | -29.1% (inactive) | –

SMILES | activity, negative = inhibition | Potency
CC(Sc1sc(=S)sc1SC(C)C(=O)O)C(=O)O (centres undefined) | – | 50.1 µM (active)
O=c1oc2ccccc2cc1-c1csc(Nc2ccc(O)cc2)n1 | – | 12.6 µM (active)
Cc1cc(C(=O)COc2ccccc2[N+](=O)[O-])c(C)n1-c1cccc(S(=O)(=O)N2CCOCC2)c1 | -7.78% (inactive) | –
Cc1ccccc1-c1nc(SCC(=O)N(C)c2ccccc2)c2c(=O)n(C)c(=O)n(C)c2n1 | -0.81% (inactive) | –
Cc1nnc(SCC(=O)NCc2ccccc2Cl)c2nn(-c3ccccc3)c(C)c12 | -24.3% (inactive) | –
Cc1ccc(C)c(N2CCN(C(=O)Cn3ncc4c(=O)oc5ccc(C)cc5c43)CC2)c1 | -1.95% (inactive) | –
COc1ccc(-c2nc3scc(CCNS(=O)(=O)c4cc(F)ccc4OC)n3n2)cc1OC | 7.7% (inactive) | –
CCOc1ccc(NC(=O)C2CCCN(C(=O)Nc3ccccc3)C2)cc1 (centres undefined) | -10.8% (inactive) | –
CC1CCCN(C(=O)c2cc(-c3ccco3)nc3ccccc23)C1 (centres undefined) | -9.53% [at 2.33 µM] (inactive) | –
NS(=O)(=O)c1ccc2nc(NC(=O)COc3ccccc3)sc2c1 | 3% (inactive) | –
CC(=O)c1cc2c(cc1NC(=O)Cn1nc(-c3ccc(F)cc3)ccc1=O)OCO2 | -6.97% (inactive) | –
Cc1ccc(C(c2sc3nc(C)nn3c2O)N2CCN(c3ccccc3)CC2)cc1 (centres undefined) | 15.6% [at 12.7 µM] (inactive) | –
Cc1ccc(NC(=S)N(CCCN2CCC(C)CC2)Cc2ccco2)cc1 | -33.9% [at 102 µM] (inactive) | –
Cn1c(=O)c2c(nc(NCCNC(=O)c3ccco3)n2Cc2ccccc2F)n(C)c1=O | 41.2% [at 102 µM] (inactive) | –
CCOc1ccc(C2C(C(=O)O)c3ccccc3C(=O)N2CCN2CCOCC2)cc1 (centres undefined) | 1.66% [at 12.7 µM] (inactive) | –
CCOc1ccc(NC(=O)c2c(NC(=O)Cc3ccccc3)sc3c2CCCCC3)cc1 | – | 1.12 µM (active)
COC(=O)c1nc(NC(=O)c2ccc(F)cc2)n[nH]1 | – | 35.5 µM (active)
O=C(Nc1cccc(O)c1)c1ccc(C(=O)c2ccccc2)o1 | 2.32% [at 102 µM] (inactive) | –
CCOC(=O)Cc1csc(NC(=O)CSc2nnc(-c3cccnc3)n2Cc2ccco2)n1 | -47.7% (inactive) | –
COc1cc(C(=O)Nc2cc(C(F)(F)F)ccc2-n2cncn2)cc(OC)c1OC | 1.32% [at 102 µM] (inactive) | –
N#Cc1c(NC(=O)c2ccc(N3CCOCC3)c([N+](=O)[O-])c2)sc2c1CCCC2 | 24.3% (inactive) | –
O=C(O)C1C2C=CC(C2)C1C(=O)NCc1ccccc1 (centres undefined) | 1.59% [at 2.33 µM] (inactive) | –

SMILES | activity, negative = inhibition | Potency
CCC(=O)Nc1ccc(S(=O)(=O)Nc2c(NC)c3ccccc3oc2=O)cc1 | 2.23% (inactive) | –
O=C(CSc1nc2ccccc2s1)Nc1ccc(C(=O)O)cc1 | -6.27% (inactive) | –
Oc1ccc(CN2CCN(c3ncccn3)CC2)cc1 | – | 79.4 µM (active)
CC(=O)c1ccc(N2CCN(S(=O)(=O)c3ccc4c(c3)CC(=O)N4C)CC2)cc1 | 0.477% [at 102 µM] (inactive) | –
CC(C)c1ccc(C2C(C#N)=C(N)Oc3c2oc(CO)cc3=O)cc1 (centres undefined) | 10.4% [at 102 µM] (inactive) | –
CCOC(=O)N1CCN(C(=O)c2ccc(S(=O)(=O)c3ccc(C)cc3)c(NC(C)=O)c2)CC1 | 29.4% [at 0.501 µM] (inactive) | –
Cc1ccc(-n2ncc3c(N4CCC(C(N)=O)CC4)ncnc32)cc1 | -5.29% (inactive) | –
Cc1ccc(-c2nc(SCc3ccc(Br)cc3)n3[nH]c(=O)cc3n2)cc1 | -1.28% (inactive) | –
Cc1ccccc1OCC(=O)Nc1ccc2c(c1)ncn2C | -10.2% [at 0.501 µM] (inactive) | –
CCn1c(COc2ccc(OC)cc2)nnc1SCC(=O)Nc1cc(OC)ccc1OC | 7.11% [at 12.7 µM] (inactive) | –
COC(=O)c1ccccc1NC(=O)C(Cc1ccccc1)N1Cc2ccccc2C1=O (centres undefined) | -33.9% (inactive) | –
O=C(NC1CC(=O)N(c2ccccc2)C1)c1ccco1 (centres undefined) | -2.6% (inactive) | –
CCOc1cc2[nH]c(=O)n(Cc3ccc(C(=O)NCCN(CC)CC)cc3)c(=O)c2cc1OCC | -1.55% (inactive) | –
COc1ccc(OC)c(NC(=O)Cn2c(=O)n(Cc3ccccc3)c(=O)c3ccccc32)c1 | -22.9% (inactive) | –
CSc1ccc(CCNC(=O)c2cc(C)nc3c2c(C)nn3-c2cccc(F)c2)cc1 | -2.67% (inactive) | –
Cn1c(=O)c2[nH]c(NCC3CCCO3)nc2n(-c2ccccc2)c1=O (centres undefined) | – | 8.91 µM (active)
CN(Cc1ccccc1)S(=O)(=O)c1ccc(F)c(C(=O)Nc2cccc(Cl)c2Cl)c1 | -8.99% (inactive) | –
Fc1cccc(Cl)c1CSc1ccc(-c2ccco2)nn1 | – | 31.6 µM (active)
Fc1ccccc1/C=C1\CCCC2=C1Nc1ncnn1C2c1ccccc1F (centres undefined) | – | 35.5 µM (active)
CCOC(=O)[C@H]1[C@H]2COc3ccc(C)cc3[C@@H]2N2C(=O)CN(Cc3ccc(F)cc3)C(=O)[C@@]12C | 9.53% [at 0.501 µM] (inactive) | –
